Test results taken from the supplement of paper PMC10849652.
The full data set covers some 7,900 targets. This sample favours those with a hit. About 0.6% of all pairs of compound and target were hits.

Tests used:
Experiment in all cases: log2 fold change, soluble protein after heating vs DMSO (PISA); higher = thermal stabilisation; K562 cells, 10 uM, 30 min; active = over 0.2 and 3.5 SD of the protein, either way, in both replicates (recomputed)
erlotinib = compound: C#Cc1cccc(Nc2ncnc3cc(OCCOC)c(OCCOC)cc23)c1 [erlotinib]
Outline: (§1)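 K562 cells at 2×10^6 cells/mL were exposed to 10 μM compound for 30 min, then aliquots were heated for 3 min across 48°C-58°C, pooled, and extracted in PBS containing 0.5% NP-40 at 4°C. The supernatant after 21,000xg for 90 min was taken as soluble protein and measured by TMTpro 16plex LC-MS/MS with channel sums equalised. Thermal stability is reported relative to control samples, with values from duplicates. Fold changes are given on a log2 scale.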

[1] = compound: C/C(=N\NC(=O)C1=CC(=CC=C1)S(=O)(=O)N2CCOCC2)/C3=C(C=CC(=C3)Cl)O
Outline: as §1

[2] = compound: C1=CC(=C(C=C1Cl)C2=NC3=NC=CN=C3C(=N2)NC4=CC=NC=C4)F
Outline: as §1

[3] = compound: C1=CC(=CC=C1C2=NC3=C(N2)C=C(C=C3)C(=O)N)OC4=CC=C(C=C4)Cl
Outline: as §1

[4] = compound: C1=CC2=C(C=CC(=C2)/C=C\3/C(=O)NC(=NCC4=CC=CS4)S3)N=C1
Outline: as §1

[5] = compound: C1=CC2=NC=CN=C2C=C1/C=C/3\C(=O)NC(=O)S3
Outline: as §1

[6] = compound: C1=CC=C(C=C1)C2=NC(=C(N2)C3=CC=NC=C3)C4=CC(=C(C=C4)Cl)O
Outline: as §1

[7] = compound: C1=CC=C2C(=C1)C3=NNC4=CC=CC(=C43)C2=O
Outline: as §1

[8] = compound: C1CCN(C1)C(=O)NC2=CC=CC(=C2)NC3=NC=C(C(=N3)NCCC4=CN=CN4)Br
Outline: as §1

[9] = compound: C1CN(CCC1(CC2=CC=C(C=C2)Cl)N)C3=NC=NC4=C3C=CN4
Outline: as §1

IRAK-1-4 Inhibitor I = compound: C1COCCN1CCN2C3=CC=CC=C3N=C2NC(=O)C4=CC(=CC=C4)[N+](=O)[O-] [IRAK-1-4 Inhibitor I]
Outline: as §1

ibrutinib = compound: C=CC(=O)N1CCC[C@@H](n2nc(-c3ccc(Oc4ccccc4)cc3)c3c(N)ncnc32)C1 [ibrutinib]
Outline: as §1

[10] = compound: CC(=O)c1cnc2ccc(-c3cc(Cl)c(O)c(Cl)c3)nc2c1N[C@H]1CC[C@H](CN(C)C)CC1
Outline: as §1

ralimetinib = compound: CC(C)(C)Cn1c(N)nc2ccc(-c3[nH]c(C(C)(C)C)nc3-c3ccc(F)cc3)nc21 [ralimetinib]
Outline: as §1

[11] = compound: CC(C)(O)CC(=O)NCCn1ccc2ncnc(Nc3ccc(Oc4cccc(C(F)(F)F)c4)c(Cl)c3)c21
Outline: as §1

[12] = compound: CC(C)C1=C2N=C(C=C(N2N=C1)NCC3=CC=CC=C3)NCCCCCCN
Outline: as §1

[13] = compound: CC(C)C[C@@H](C=O)NC(=O)[C@H](CC(C)C)NC(=O)[C@H](CC(C)C)NC(=O)OCc1ccccc1
Outline: as §1

pinometostat = compound: CC(C)N(C[C@H]1O[C@@H](n2cnc3c(N)ncnc32)[C@H](O)[C@@H]1O)[C@H]1C[C@@H](CCc2nc3cc(C(C)(C)C)ccc3[nH]2)C1 [pinometostat]
Outline: as §1

[14] = compound: CC1=C(C(CC(=O)N1)C2=CC=C(C=C2)C(F)(F)F)C(=O)NC3=C(C=C4C(=C3)C=NN4)F
Outline: as §1

[15] = compound: CC1=C(C2=C(C=C1)C(=O)C3=CC=CC=C3N2CCCN)C
Outline: as §1

Measured: log2 fold change

CPT1A (UniProt P50416)
Sequence of UniProt P50416 (P50416 whole entry, looked up): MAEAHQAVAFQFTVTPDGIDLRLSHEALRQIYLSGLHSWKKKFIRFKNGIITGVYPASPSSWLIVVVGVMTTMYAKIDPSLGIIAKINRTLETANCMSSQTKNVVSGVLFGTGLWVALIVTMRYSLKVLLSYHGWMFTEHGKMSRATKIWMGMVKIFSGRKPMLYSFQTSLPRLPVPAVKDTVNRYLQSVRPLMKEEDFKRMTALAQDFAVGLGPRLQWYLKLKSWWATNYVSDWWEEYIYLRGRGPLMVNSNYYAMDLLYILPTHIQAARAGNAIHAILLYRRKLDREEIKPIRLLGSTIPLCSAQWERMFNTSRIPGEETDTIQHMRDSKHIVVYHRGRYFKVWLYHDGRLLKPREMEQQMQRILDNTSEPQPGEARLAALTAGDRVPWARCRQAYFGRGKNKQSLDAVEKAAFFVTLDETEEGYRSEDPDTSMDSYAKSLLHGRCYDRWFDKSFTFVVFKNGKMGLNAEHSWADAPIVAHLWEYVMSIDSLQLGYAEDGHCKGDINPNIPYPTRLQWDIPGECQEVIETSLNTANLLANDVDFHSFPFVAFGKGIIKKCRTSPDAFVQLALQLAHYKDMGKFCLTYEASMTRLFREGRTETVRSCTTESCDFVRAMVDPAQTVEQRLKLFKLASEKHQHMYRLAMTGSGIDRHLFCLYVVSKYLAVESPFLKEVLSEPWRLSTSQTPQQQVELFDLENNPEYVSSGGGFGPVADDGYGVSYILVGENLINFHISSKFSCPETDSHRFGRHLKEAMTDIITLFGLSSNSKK
inactive: erlotinib -0.008 | [1] 0.042 | [2] -0.111 | [3] 0.008 | [4] -0.028 | [5] -0.096 | [6] 0 | [7] 0.081 | [8] -0.055 | [9] 0.076 | IRAK-1-4 Inhibitor I -0.163 | ibrutinib -0.024 | [10] -0.103 | ralimetinib 0.05 | [11] 0.049 | [12] 0.195 | [13] -0.03 | pinometostat 0.06 | [14] -0.109 | [15] -0.047

CALB1 (UniProt P05937)
active: [12] -0.245
inactive: erlotinib -0.011 | [1] -0.001 | [2] 0.067 | [3] 0.032 | [4] -0.033 | [5] 0.055 | [6] -0.01 | [7] 0.027 | [8] 0.019 | [9] -0.026 | IRAK-1-4 Inhibitor I 0.016 | ibrutinib -0.033 | [10] 0.017 | ralimetinib -0.078 | [11] -0.052 | [13] -0.017 | pinometostat -0.043 | [14] 0.055 | [15] -0.148

CASP2 (UniProt P42575)
Sequence of UniProt P42575 (P42575 whole entry, looked up): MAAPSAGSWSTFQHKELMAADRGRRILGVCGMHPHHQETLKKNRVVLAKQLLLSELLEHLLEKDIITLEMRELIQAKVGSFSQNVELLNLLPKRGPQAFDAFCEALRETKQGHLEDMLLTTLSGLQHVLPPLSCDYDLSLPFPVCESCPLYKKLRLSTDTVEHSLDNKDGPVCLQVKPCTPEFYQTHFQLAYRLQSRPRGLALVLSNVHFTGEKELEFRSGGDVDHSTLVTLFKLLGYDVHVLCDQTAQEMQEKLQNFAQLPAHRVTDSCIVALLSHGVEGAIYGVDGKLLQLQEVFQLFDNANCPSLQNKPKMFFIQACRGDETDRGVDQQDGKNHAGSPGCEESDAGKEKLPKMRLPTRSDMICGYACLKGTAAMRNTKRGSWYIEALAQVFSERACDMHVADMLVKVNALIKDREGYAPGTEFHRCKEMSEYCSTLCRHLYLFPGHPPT
inactive: erlotinib 0.069 | [1] -0.007 | [2] 0.056 | [3] -0.011 | [4] 0.054 | [5] -0.025 | [6] -0.011 | [7] 0.028 | [8] 0.004 | [9] -0.053 | IRAK-1-4 Inhibitor I 0.017 | ibrutinib 0.027 | [10] 0 | ralimetinib -0.074 | [11] -0.073 | [12] -0.082 | [13] 0.072 | pinometostat -0.013 | [14] -0.016 | [15] 0.091

CHCHD2 (UniProt Q9Y6H1)
Sequence of UniProt Q9Y6H1 (Q9Y6H1 whole entry, looked up): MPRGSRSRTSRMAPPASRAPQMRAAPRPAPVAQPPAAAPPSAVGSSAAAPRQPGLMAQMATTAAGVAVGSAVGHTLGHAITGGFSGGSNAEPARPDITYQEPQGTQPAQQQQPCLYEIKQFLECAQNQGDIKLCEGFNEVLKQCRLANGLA
inactive: erlotinib -0.083 | [1] 0.107 | [2] 0.092 | [3] 0.049 | [4] 0.028 | [5] 0.032 | [6] -0.028 | [7] 0.098 | [8] 0.003 | [9] -0.001 | IRAK-1-4 Inhibitor I 0.009 | ibrutinib 0.067 | [10] 0.022 | ralimetinib -0.035 | [11] -0.017 | [12] 0.095 | [13] -0.071 | pinometostat -0.068 | [14] 0.144 | [15] -0.004

CAMKK2 (UniProt Q96RR4)
Sequence of UniProt Q96RR4 (Q96RR4 whole entry, looked up): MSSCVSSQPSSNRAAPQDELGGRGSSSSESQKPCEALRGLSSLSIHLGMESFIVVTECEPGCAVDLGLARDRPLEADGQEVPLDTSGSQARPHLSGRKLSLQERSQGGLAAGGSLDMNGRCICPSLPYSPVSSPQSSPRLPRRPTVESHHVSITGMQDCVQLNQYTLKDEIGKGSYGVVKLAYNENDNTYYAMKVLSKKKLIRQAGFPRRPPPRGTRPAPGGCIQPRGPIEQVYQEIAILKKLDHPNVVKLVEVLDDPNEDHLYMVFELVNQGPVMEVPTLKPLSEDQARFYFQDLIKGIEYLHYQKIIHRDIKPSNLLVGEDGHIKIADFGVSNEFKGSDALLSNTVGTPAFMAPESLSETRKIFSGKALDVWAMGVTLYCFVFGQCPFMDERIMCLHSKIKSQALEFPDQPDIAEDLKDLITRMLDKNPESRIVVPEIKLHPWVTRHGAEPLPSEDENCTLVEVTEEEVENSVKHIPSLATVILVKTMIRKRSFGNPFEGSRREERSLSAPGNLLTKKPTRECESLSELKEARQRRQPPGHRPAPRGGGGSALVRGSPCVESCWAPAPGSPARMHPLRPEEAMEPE
inactive: erlotinib -0.091 | [1] -0.047 | [2] -0.026 | [3] -0.232 | [4] -0.059 | [5] -0.081 | [6] -0.122 | [7] -0.037 | [8] -0.19 | [9] 0.23 | IRAK-1-4 Inhibitor I -0.05 | ibrutinib -0.069 | [10] 0.131 | ralimetinib -0.117 | [11] 0.002 | [12] 0.069 | [13] -0.052 | pinometostat 0.142 | [14] 0.039 | [15] -0.025

CNOT2 (UniProt Q9NZN8)
Sequence of UniProt Q9NZN8 (Q9NZN8 whole entry, looked up): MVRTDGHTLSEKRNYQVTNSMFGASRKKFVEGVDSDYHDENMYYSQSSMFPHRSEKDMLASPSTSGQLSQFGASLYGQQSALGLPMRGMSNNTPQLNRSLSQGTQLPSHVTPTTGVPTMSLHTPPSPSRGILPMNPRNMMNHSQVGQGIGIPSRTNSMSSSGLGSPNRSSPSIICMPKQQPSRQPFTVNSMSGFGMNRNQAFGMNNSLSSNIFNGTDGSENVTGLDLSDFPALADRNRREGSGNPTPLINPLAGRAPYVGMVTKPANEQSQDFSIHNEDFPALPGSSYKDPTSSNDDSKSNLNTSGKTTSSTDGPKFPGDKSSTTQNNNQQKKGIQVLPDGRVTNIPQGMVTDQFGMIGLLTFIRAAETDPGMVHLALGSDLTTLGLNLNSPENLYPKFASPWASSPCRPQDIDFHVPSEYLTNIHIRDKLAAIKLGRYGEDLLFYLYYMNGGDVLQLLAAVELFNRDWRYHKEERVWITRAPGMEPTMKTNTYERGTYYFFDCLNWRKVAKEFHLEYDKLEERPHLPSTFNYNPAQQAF
inactive: erlotinib 0.043 | [1] 0.059 | [2] 0.009 | [3] -0.024 | [4] 0.016 | [5] 0.045 | [6] -0.031 | [7] -0.042 | [8] -0.019 | [9] -0.034 | IRAK-1-4 Inhibitor I 0.112 | ibrutinib 0.013 | [10] -0.045 | ralimetinib -0.027 | [11] -0.038 | [12] -0.112 | [13] 0.013 | pinometostat 0.05 | [14] -0.005 | [15] 0.059

CSNK1D (UniProt P48730)
Sequence of UniProt P48730 (P48730 whole entry, looked up): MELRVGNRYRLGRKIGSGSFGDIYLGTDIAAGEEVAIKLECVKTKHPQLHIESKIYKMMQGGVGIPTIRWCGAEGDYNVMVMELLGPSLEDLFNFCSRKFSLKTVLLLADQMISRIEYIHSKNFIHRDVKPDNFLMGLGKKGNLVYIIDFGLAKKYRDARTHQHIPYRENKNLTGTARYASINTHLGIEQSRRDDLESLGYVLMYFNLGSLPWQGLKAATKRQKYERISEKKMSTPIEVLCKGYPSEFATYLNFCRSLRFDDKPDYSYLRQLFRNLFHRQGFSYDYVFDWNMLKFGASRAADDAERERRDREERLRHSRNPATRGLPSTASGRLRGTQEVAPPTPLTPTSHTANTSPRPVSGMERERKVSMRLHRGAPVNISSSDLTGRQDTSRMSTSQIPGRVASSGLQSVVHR
inactive: erlotinib 0.033 | [1] -0.02 | [2] -0.143 | [3] 0.011 | [4] -0.05 | [5] 0.051 | [6] 0.165 | [7] 0.258 | [8] -0.035 | [9] -0.086 | IRAK-1-4 Inhibitor I -0.041 | ibrutinib 0.002 | ralimetinib 0.216 | [11] -0.001 | [12] -0.138 | [13] 0.077 | pinometostat 0.13 | [14] 0.019 | [15] 0.063
active: [10] 0.768

CCAR2 isoform 2 (UniProt Q8N163)
Sequence of UniProt Q8N163 (Q8N163 whole entry, looked up): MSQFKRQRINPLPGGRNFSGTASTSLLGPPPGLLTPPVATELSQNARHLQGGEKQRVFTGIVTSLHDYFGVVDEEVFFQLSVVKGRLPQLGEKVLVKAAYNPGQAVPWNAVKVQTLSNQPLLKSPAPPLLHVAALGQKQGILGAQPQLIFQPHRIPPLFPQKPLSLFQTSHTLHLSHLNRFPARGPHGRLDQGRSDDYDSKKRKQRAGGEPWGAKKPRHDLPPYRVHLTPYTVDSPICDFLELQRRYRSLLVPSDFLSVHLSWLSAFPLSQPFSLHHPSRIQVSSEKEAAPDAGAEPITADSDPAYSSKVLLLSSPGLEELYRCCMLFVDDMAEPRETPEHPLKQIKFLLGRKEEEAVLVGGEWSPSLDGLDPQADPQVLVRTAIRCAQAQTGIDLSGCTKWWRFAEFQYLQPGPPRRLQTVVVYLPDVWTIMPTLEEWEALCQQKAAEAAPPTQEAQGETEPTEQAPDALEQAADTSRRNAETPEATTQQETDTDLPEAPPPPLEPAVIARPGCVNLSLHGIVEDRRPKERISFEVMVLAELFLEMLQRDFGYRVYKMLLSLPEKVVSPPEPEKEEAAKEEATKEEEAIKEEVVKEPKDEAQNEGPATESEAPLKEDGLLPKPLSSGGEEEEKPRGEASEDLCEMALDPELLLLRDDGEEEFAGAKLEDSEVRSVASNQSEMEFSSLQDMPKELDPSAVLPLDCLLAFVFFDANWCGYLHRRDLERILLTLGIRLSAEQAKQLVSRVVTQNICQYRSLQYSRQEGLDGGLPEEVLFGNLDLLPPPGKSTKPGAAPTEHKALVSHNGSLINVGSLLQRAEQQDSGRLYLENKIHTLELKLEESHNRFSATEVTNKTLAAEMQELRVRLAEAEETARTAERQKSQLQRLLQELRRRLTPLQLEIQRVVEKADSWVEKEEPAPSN
active: [12] -0.477
inactive: erlotinib 0.027 | [1] 0.063 | [2] 0.033 | [3] -0.014 | [4] 0.071 | [5] 0 | [6] 0.014 | [7] -0.039 | [8] 0.001 | [9] 0.007 | IRAK-1-4 Inhibitor I -0.111 | ibrutinib -0.061 | [10] -0.037 | ralimetinib 0.027 | [11] -0.222 | [13] -0.004 | pinometostat -0.039 | [14] 0.111 | [15] -0.252

CD63 (UniProt P08962)
Sequence of UniProt P08962 (P08962 whole entry, looked up): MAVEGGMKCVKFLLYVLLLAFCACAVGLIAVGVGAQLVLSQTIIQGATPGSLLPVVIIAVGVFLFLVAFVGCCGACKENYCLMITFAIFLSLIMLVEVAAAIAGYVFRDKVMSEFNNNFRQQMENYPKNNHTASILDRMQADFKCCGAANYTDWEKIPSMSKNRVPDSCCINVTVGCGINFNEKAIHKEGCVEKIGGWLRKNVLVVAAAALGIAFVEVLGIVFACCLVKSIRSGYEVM
inactive: erlotinib 0.01 | [1] 0.024 | [2] -0.045 | [3] -0.089 | [4] -0.027 | [5] 0.069 | [6] 0.009 | [7] 0.002 | [8] 0.004 | [9] 0.034 | IRAK-1-4 Inhibitor I 0.022 | ibrutinib 0.036 | [10] 0.032 | ralimetinib 0.047 | [11] 0.006 | [12] 0.081 | [13] 0.056 | pinometostat 0.007 | [14] 0.017 | [15] 0.003

CCAR1 (UniProt Q8IX12)
inactive: erlotinib 0.052 | [1] 0.057 | [2] -0.002 | [3] 0.014 | [4] 0.071 | [5] 0.039 | [6] -0.021 | [7] 0.024 | [8] 0.027 | [9] -0.085 | IRAK-1-4 Inhibitor I 0.002 | ibrutinib 0.003 | [10] -0.039 | ralimetinib -0.012 | [11] -0.103 | [12] -0.168 | [13] 0.006 | pinometostat -0.009 | [14] -0.03 | [15] 0.209

COPS8 (UniProt Q99627)
Sequence of UniProt Q99627 (Q99627 whole entry, looked up): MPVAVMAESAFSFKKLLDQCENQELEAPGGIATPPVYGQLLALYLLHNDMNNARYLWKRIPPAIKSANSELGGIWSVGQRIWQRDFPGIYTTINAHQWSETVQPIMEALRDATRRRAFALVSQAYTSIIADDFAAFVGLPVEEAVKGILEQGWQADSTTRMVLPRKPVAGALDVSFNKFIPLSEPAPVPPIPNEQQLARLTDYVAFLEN
inactive: erlotinib 0.033 | [1] 0.032 | [2] -0.005 | [3] -0.002 | [4] 0.081 | [5] 0.008 | [6] 0.012 | [7] -0.042 | [8] -0.04 | [9] 0.015 | IRAK-1-4 Inhibitor I -0.006 | ibrutinib 0.039 | [10] -0.011 | ralimetinib -0.042 | [11] 0.031 | [12] 0.043 | [13] 0.027 | pinometostat -0.021 | [14] -0.006 | [15] 0.13

CERS2 (UniProt Q96G23)
Sequence of UniProt Q96G23 (Q96G23 whole entry, looked up): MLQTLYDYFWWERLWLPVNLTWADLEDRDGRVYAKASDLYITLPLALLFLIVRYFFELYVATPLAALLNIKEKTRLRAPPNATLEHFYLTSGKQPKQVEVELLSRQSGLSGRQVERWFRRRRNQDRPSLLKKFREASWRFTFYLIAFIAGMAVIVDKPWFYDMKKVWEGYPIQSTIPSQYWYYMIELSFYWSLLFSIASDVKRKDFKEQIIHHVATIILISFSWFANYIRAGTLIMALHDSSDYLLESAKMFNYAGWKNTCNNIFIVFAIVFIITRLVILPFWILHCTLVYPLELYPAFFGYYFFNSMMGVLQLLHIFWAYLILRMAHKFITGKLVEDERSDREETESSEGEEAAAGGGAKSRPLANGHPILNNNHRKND
inactive: erlotinib 0.032 | [1] 0.001 | [2] 0.013 | [3] 0.007 | [4] 0.004 | [5] 0.033 | [6] 0.01 | [7] -0.025 | [8] 0.074 | [9] 0.087 | IRAK-1-4 Inhibitor I 0.06 | ibrutinib -0.013 | [10] 0.125 | ralimetinib -0.026 | [11] -0.176 | [13] 0.034 | pinometostat 0.042 | [14] 0.003 | [15] -0.04
active: [12] -0.425

CSNK2A1 (UniProt P68400)
inactive: erlotinib -0.03 | [1] -0.011 | [2] 0.006 | [3] 0.024 | [4] 0.139 | [6] -0.041 | [7] 0.094 | [8] -0.003 | [9] -0.013 | IRAK-1-4 Inhibitor I 0.022 | ibrutinib 0.029 | ralimetinib -0.082 | [11] 0.006 | [12] -0.064 | [13] -0.021 | pinometostat 0.103 | [14] 0.004 | [15] 0.159
active: [5] 0.296 | [10] 0.245

CCNB1 (UniProt P14635)
active: [10] -0.221
inactive: erlotinib 0.012 | [1] 0.013 | [2] 0.03 | [3] 0.044 | [4] 0.013 | [5] 0.006 | [6] -0.016 | [7] 0.002 | [8] -0.011 | [9] -0.018 | IRAK-1-4 Inhibitor I 0.035 | ibrutinib -0.024 | ralimetinib -0.016 | [11] -0.005 | [12] -0.014 | [13] 0.006 | pinometostat -0.018 | [14] -0.007 | [15] 0.007

CRK (UniProt P46108)
Sequence of UniProt P46108 (P46108 whole entry, looked up): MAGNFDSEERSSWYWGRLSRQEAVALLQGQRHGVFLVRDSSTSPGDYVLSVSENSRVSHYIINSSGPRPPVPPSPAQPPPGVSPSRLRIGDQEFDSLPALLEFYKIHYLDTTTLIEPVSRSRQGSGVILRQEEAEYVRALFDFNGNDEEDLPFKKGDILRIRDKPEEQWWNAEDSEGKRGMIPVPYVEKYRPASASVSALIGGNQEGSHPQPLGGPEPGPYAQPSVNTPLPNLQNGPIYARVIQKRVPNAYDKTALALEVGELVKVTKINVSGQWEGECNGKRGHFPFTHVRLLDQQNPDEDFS
inactive: erlotinib -0.022 | [1] 0.035 | [2] -0.002 | [3] -0.012 | [4] -0.011 | [5] 0.03 | [6] -0.076 | [7] 0.049 | [8] 0.016 | [9] 0.001 | IRAK-1-4 Inhibitor I -0.046 | ibrutinib -0.097 | ralimetinib -0.013 | [11] -0.007 | [12] -0.003 | [13] 0.032 | pinometostat -0.037 | [14] -0.011 | [15] 0.07
active: [10] -0.887
